# Screens as filed in PubChem.
# Only a selection was taken, and hits are over-represented in it overall.
# KDM5B inh = blocks human KDM5B histone demethylase activity; Q9UGL1; KDM5B demethylase, FDH-coupled NADH fluorescence (FDH is formaldehyde dehydrogenase); Potency, µM (doses to about 57.7 µM), most hits filed as inhibitors; actives 2.6% (n = 220,000); AID 1347165; active = well fitted inhibition curve with a large enough effect; note: 0% is about no effect; nearly all actives have a fitted effect of over 70% in size
# Target sequence (Q9UGL1 whole entry, looked up): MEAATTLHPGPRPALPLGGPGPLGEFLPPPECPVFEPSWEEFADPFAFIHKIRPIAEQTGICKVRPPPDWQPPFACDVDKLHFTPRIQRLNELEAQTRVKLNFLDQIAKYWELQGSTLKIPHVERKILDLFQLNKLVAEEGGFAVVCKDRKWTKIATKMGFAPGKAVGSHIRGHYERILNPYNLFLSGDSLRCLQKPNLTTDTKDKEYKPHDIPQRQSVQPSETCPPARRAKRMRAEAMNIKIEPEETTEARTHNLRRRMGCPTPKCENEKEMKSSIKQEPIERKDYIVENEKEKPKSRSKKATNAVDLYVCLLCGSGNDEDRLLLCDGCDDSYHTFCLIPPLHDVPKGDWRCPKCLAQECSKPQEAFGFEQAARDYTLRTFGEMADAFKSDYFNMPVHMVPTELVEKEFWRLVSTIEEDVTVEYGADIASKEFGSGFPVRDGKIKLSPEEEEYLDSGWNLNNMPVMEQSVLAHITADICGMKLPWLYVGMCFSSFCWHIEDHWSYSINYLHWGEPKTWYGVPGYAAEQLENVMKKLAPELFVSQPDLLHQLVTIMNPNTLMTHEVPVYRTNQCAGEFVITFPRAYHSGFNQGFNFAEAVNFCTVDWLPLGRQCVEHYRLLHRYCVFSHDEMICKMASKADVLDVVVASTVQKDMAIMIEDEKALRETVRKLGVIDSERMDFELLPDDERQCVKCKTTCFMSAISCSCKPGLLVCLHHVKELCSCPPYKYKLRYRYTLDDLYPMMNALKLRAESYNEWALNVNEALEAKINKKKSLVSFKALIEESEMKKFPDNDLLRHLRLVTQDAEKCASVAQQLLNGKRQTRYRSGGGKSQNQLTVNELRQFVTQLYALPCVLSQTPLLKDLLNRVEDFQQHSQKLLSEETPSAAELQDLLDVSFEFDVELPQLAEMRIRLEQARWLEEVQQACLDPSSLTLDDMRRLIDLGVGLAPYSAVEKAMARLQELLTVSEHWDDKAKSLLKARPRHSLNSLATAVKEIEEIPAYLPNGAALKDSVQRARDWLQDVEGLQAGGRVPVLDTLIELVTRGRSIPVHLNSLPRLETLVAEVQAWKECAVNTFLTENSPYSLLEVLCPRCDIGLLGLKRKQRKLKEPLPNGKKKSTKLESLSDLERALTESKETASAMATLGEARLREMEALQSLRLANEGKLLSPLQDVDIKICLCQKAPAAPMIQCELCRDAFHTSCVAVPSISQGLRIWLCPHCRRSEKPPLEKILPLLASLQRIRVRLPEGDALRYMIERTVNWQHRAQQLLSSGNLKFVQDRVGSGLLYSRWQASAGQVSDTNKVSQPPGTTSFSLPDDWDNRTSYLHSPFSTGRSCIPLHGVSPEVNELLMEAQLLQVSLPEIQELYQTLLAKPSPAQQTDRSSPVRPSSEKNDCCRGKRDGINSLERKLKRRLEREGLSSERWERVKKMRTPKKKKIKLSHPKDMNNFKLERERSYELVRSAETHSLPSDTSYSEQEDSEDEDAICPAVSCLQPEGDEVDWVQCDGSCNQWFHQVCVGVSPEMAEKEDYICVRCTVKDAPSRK
#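 qHTS format, multiple compound concentrations. Buffer 50 mM HEPES pH 7.5/0.01% Tween-20; 200 nM KDM5BΔAP final; 10 min compound preincubation; substrate-mix levels 12.5 µM peptide, 25 µM α-KG, 0.25 mM NAD⁺; 30 min RT; ΔRFU.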
# * = called active by the depositor; i = inactive. Potency is the fitted concentration of half-maximal effect.
SMILES,KDM5B inh
COc1ccc2c(c1)C1(CCN(C(=O)c3cccc(F)c3)C1)C(=O)N2C (centres undefined),i
CCCS(=O)(=O)Nc1ccc(=O)n2c1[C@@H]1C[C@@H](CN(S(=O)(=O)c3ccccc3)C1)C2,i
COc1cc2c(cc1OC1CCCC1)NC(=O)C21CCN(c2ccc(C#N)cn2)CC1,32µM*
CCn1cc(C(=O)Cn2cnc3ccccc32)c2ccccc21,i
C[S+](=O)([O-])N1CCC2(CC1)C(=O)NN=C2c1cccnc1,i
CCC(CC)c1cc([C@H]2CN3CC[C@H]2C[C@@H]3CNC(=O)Nc2ccc(OC)cc2)nc(-c2ccncc2)n1,i
CC(C)NC(=O)N1C[C@@H]2C[C@H](C1)c1c(-c3ccccc3F)ccc(=O)n1C2,i
Cc1nc(-c2cccs2)cc([C@H]2CN3CC[C@H]2C[C@@H]3CNC(=O)Nc2cccc(C(F)(F)F)c2)n1,i
Cn1cc(CN2CCN(C(=O)Cc3ccccc3)CC2)ccc1=O,i
COC1C(O)C(C)OC(OC2CCC3(C)C(CC[C@@H]4[C@@H]3CCC3(C)C(C5=CC(=O)OC5)C(O)CC43O)C2)C1O (some centres undefined),i
CCCS(=O)(=O)Nc1ccc(=O)n2c1[C@@H]1C[C@@H](CN(C(=O)c3ccc(F)cc3)C1)C2,i
Cc1cc(C(=O)N2[C@H]3CC[C@@H]2c2cnc(-c4ccc(F)cc4)nc2C3)n[nH]1,i
O=C(c1ccncc1)N1C[C@@H]2C[C@H](C1)c1ccc(-c3cccc(C(F)(F)F)c3)c(=O)n1C2,28µM*
N#CC(C#N)=Cc1c[nH]c2ccccc12,i
CN1CCN(C(=O)Cc2c[nH]c3ncc(-c4ccc(F)c(Cl)c4)cc23)CC1,40µM*
Cc1nc(-c2ccco2)cc([C@H]2CN3CC[C@H]2C[C@@H]3CNC2CCOCC2)n1,22µM*
c1cncc(C2=NOC3(CCN(C4CCCCC4)CC3)C2)c1,i
CN1CCN(Cc2cccc(OC(F)F)c2)CC1CCO (centres undefined),i
O=C(C1CC1)N1C[C@H]2CN(Cc3cccnc3)C[C@@]2(C(=O)O)C1,i
CC(=O)Nc1ccc(S(=O)(=O)NC[C@H]2C[C@@H]3CCN2C[C@@H]3c2cc(-c3ccc(F)cc3)nn2C)cc1,i
COc1cc2c(cc1OCC1CC1)NC(=O)C21CCN(C(=O)c2cccnc2)CC1,i
COc1ccccc1-c1cc([C@H]2CN3CC[C@H]2C[C@@H]3CNC(=O)c2cccs2)n(C)n1,i
O=C(Nc1ccc2n(c1=O)C[C@H]1C[C@@H]2CN(c2ncccn2)C1)c1ccccc1,i
CC1CC(=O)C2CCCCC2N1 (centres undefined),i
Cc1nc(-c2ccc(N(C)C)cc2)cc([C@H]2CN3CC[C@H]2C[C@@H]3CNC(=O)c2ccco2)n1,25µM*
